High-throughput results as filed in PubChem.
The list is not random: actives were taken first. Their share in the collection is about 2.9%.
KKLEB tox: cytotoxicity in KKLEB CF airway cells, primary screen, cytotoxicity control for CF NF-kB inhibitor project, cell-based, uHTS, fluorescence assay plates | KKLEB CF airway cells viability, ATPlite luminescence, overnight; hits give low values; cells stimulated with P. aeruginosa culture filtrate | activity change (cytotoxicity), % at 5 µM | actives 0.36% (n = 360,000) | AID 602141, 2011;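 active = corrected activity change at or below -50% at 5 µM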
Shn3 inh set2: reduction of Shn3 3'UTR firefly luciferase signal, primary screen, Schnurri-3 inhibitor project, cell-based, Clone20 osteoblasts, set 2 | AID 588674, 2011 | inhibition, % at 12.5 µM | Clone20 osteoblast Shn3 3'UTR firefly luciferase, 24 h | actives 0.52% (n = 360,000);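 active = mean inhibition of at least 75% with every replicate also reaching 75%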;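 note: 0% = median of neutral control wells and 100% = pilot-screen positive control compound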
LMP1 NFkB inh: EBV LMP1-driven NF-kappaB luciferase reporter inhibitors, primary screen, cell-based, luminescence, single point; actives 0.69% (n = 350,000); inhibition, % at 12.5 µM; LMP1-induced NF-kappaB luciferase reporter cells; in the data active = inhibition above about 41%;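 note: 0% = neutral control wells and 100% = reference inhibitor control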
CF NFkB inh: inhibitors of PAF-induced NF-kB signaling, primary screen, cell-based, GFP fluorescence, uHTS | actives 0.86% (n = 360,000) | KKLEB NF-kB-GFP reporter, GFP fluorescence overnight | inhibition, % at 5 µM;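 active = at least 50% inhibition at 5 µM, scaled per plate between neutral and stimulator controls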;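 note: PAF is a Pseudomonas aeruginosa culture filtrate used as stimulus; plate controls were PAF-stimulated DMSO wells for no effect and unstimulated DMSO wells for full effect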
HIF-2a block: HIF-2a reporter inhibitors, primary screen, luminescence, 786-0 RCC cells; actives 0.72% (n = 360,000); inhibition, % at 18.8 µM; 786-0 RCC cells HIF-2a reporter, luciferase luminescence, overnight; AID 624352, 2012;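 active = inhibition of the luminescence signal of 40% or more relative to plate controls, in a single-dose primary screen at 18.75 µM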
Peg3 prom inh: Peg3 promoter-driven luciferase inhibitors, primary screen, cell-based, HeLa, luciferase luminescence; inhibition, % at 20 µM; actives 1.7% (n = 360,000); AID 588405, 2011; HeLa PEG-Prom luciferase reporter, overnight;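 active = inhibition of at least 50% at 20 µM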
* hit, by the source's call; / = no result shown.

SMILES	KKLEB tox	Shn3 inh set2	LMP1 NFkB inh	CF NFkB inh	HIF-2a block	Peg3 prom inh
CCN1CCN(C(c2cccnc2)c2c(NC(=O)c3ccco3)sc(C)c2C)CC1 (stereo unspecified)	-3.0	-11.5	-2.4	-13.8	-81.2	55.2*
Cc1cc(C)c(S(=O)(=O)N2CCCCC2)cc1N(C)S(=O)(=O)c1ccc(Cl)cc1	-5.2	-1.6	-0.6	6.8	22.4	98.2*
Cc1ccc(-c2csc3nc(SCC(N)=O)n(Cc4ccccc4)c(=O)c23)cc1	-5.7	-2.8	-2.1	-8.4	6.9	52.6*
Nc1nc(N)c2cc(Sc3cccc(C(F)(F)F)c3)ccc2n1	-18.4	84.4	1.3	37.5	26.6	106.6*
CC(C)(C)OC(=O)N1CCN(c2ccc(NC(=O)c3ccco3)cc2)CC1	-1.7	2.7	4.1	-6.6	-28.3	-9.2
O=c1cc(-c2ccccc2)cc(-c2ccccc2)n1O	-28.4	91.8*	26.7	-11.8	-21.7	15.2
COCCNC(=O)C(c1ccc(F)cc1)N(C(=O)CCC(=O)Nc1nccs1)c1cccc(C)c1 (stereo unspecified)	9.6	6.3	-0.6	-5.4	11.7	-10.8
CN(C)CCN1C(=O)c2cccc3cc([N+](=O)[O-])cc(c23)C1=O	-14.4	96.9*	58.1*	-146.4	46.2*	97.2*
CSc1ccccc1NC(=O)C(C)N(C)CC(=O)N1CCN(Cc2ccccc2)CC1 (stereo unspecified)	-3.5	3.7	72.0*	-10.2	-0.2	12.8
COc1ccc(CCN2CC(C(=O)Nc3ccccc3F)CC2=O)cc1OC (stereo unspecified)	-7.1	-3.6	3.9	26.0	4.8	10.1
CCn1c(C)c(C)c2cc(C(=O)Nc3cccc(Cl)c3)ccc21	6.8	-13.2	52.9*	-8.9	-214.6	-155.3
CCN(CC)CCNc1ncnc2c1sc1nc(N3CCCC3)c3c(c12)CC(C)(C)OC3	-23.3	-44.1	-27.3	25.3	29.6	78.8*
Cc1cccc(C)c1NC(=O)CNC(=O)c1ccc(COc2ccccc2)cc1	3.8	-3.7	-8.2	-6.9	-12.8	-4.1
O=S(=O)(c1ccc(C(F)(F)F)cc1)N1CCN(CCc2ccccc2)CC1	0.5	5.3	-9.8	1.9	10.9	16.7
CCN(CC)S(=O)(=O)c1cccc(NC(=O)CNc2cccc(S(=O)(=O)N3CCCC3)c2)c1	-2.6	86.8*	25.2	18.3	24.7	13.3
COC(=O)/C(=C(/F)Sc1cc(C)c(O)c(C)c1)C(F)(F)F	1.3	-3.0	2.9	-3.6	8.3	63.2*
COCCN(C(=O)COC(=O)C1CCC(C(C)(C)C)CC1)c1c(N)n(Cc2ccccc2)c(=O)[nH]c1=O (stereo unspecified)	0.3	87.8*	-10.2	9.2	11.0	27.0
Cc1cc(NC(=O)c2ccc3c(c2)OCCO3)no1	-12.7	14.9	60.1*	-2.1	17.6	28.9
CN(C(=O)c1ccccc1OCc1ccc(F)cc1)c1c(N)n(Cc2ccccc2)c(=O)[nH]c1=O	-9.8	-6.5	-1.4	15.3	5.8	3.0
COC(=O)/C=C\C(C#N)(C#N)N=Cc1ccc(OC)cc1	-13.4	4.0	0.1	9.1	-12.3	104.9*
C[C@@H]1NC(=O)N[C@@H]1CCCCCC(=O)O	-64.1*	17.3	2.7	-11.1	5.9	12.1
O=C(N/C(=C/c1ccc(Br)cc1)C(=O)N1CCOCC1)c1ccc(Br)o1	-6.8	-1.7	60.6*	-14.4	19.2	-1.2
Cc1ccc(-n2cc(C(=O)c3ccccc3O)cn2)cc1	-9.2	-6.6	78.3*	4.3	30.0	-16.3
CCCC(O)(c1ccc(Cl)cc1)C(CN1CCOCC1)c1ccc(Cl)cc1 (stereo unspecified)	2.4	25.6	11.5	12.2	6.6	57.7*
CCN(CC)C(=O)[C@H]1C[C@H](CC(=O)NCCCN(C)C)C(=O)N2CCc3c([nH]c4cc(-c5ccco5)ccc34)[C@]12C	-0.9	-12.9	-1.0	6.1	-32.3	21.9
SMILES	KKLEB tox	Shn3 inh set2	LMP1 NFkB inh	CF NFkB inh	HIF-2a block	Peg3 prom inh
CCNc1oc(/C=C/c2ccc(OCC)cc2)nc1C#N	-2.9	-15.4	-17.9	-0.7	-51.5	-5.3
Cc1ccc(S(=O)(=O)c2c(C)nn(C(C)(C)C)c2OC(=O)c2ccc(Br)o2)cc1	1.7	73.6	18.7	12.9	-3.7	70.0*
Cc1nn(CC(=O)NCc2ccc(Cl)cc2)c(C)c1[N+](=O)[O-]	-18.1	1.7	-6.6	5.8	11.9	-0.7
COc1ccccc1OCCC(=O)OCC(=O)Nc1ccc(Br)cc1F	0.5	1.9	3.1	5.8	16.0	2.3
CN(C)CCNc1cccc2sc3ccc(O)cc3c(=O)c12	-28.8	-35.5	/	-65.7	42.6*	99.1*
COc1ccc(-c2cc(CNc3nc(NC(C)C)nc4cc(-c5ccccc5)sc34)on2)cc1	-20.3	70.9	/	-28.5	-23.0	78.0*
CN(CC(O)COc1ccc(OCC(O)CN(C)C2CCCCC2)cc1)C1CCCCC1 (stereo unspecified)	-15.4	5.5	-4.2	26.2	19.2	82.7*
COC(=O)[C@@H]1[C@@H](C#N)C2(c3ccccc3-c3ccccc32)N(c2ccc(Cl)cc2)N1C#N	-6.7	60.5	4.5	10.2	63.6*	109.8*
O=C1/C(=C/c2cccnc2)SC(=S)N1Cc1ccco1	-3.1	-13.2	42.6*	12.4	-0.7	25.3
NNC(=O)c1ccncc1	-84.9*	7.4	8.6	-13.6	-1.8	-11.5
COC(=O)N/N=C/c1ccc(OS(=O)(=O)c2ccc(C)cc2)c(OC)c1	-1.1	2.0	4.5	-8.9	19.0	27.7
c1ccc(CCNc2nc3ccccc3n3nnnc23)cc1	12.5	-22.2	-8.4	-8.8	-68.1	-100.8
CNS(=O)(=O)c1cccc(C(=O)OCc2cc(C(C)=O)ccc2OC)c1	-12.8	81.8*	0.7	3.4	1.4	8.5
COc1ccc(CNC(=O)/C=C/c2ccccc2[N+](=O)[O-])cc1	-14.6	-9.5	7.4	-11.5	-60.5	-32.6
O=C(O)c1cc(OCc2ccccc2)cc(OCc2ccccc2)c1	-2.6	-7.3	0.1	-6.3	21.3	9.0
CC(C)Cn1c(C(C)C)nc([N+](=O)[O-])c1Sc1ccc(Cl)cn1	-12.3	-20.1	-0.8	26.7	16.2	18.4
CCCCNC(=O)C1(C)CCN1Cc1ccc(C(=O)OCC)cc1 (stereo unspecified)	-7.4	5.7	/	-2.2	2.2	6.7
